Compounds with a hit are over-represented: about 12% of the library has one in this group of screens.
PLK1 PBD inh = PLK1 (human) polo-box domain binding inhibition. P53350. hit rate 2.8% among 360,000. Plk1 PBD binding of FITC phosphopeptide, fluorescence polarization. Potency, µM, for inactives: max response, negative = inhibition, hits mostly inhibitors; note: potency is the fitted concentration of half-maximal effect; series mostly up to about 57 µM; % is set by controls: 0 for no effect and ±100 for the full control effect; nearly all actives have a fitted effect of over 65% in size
JMJD2A Tudor = JMJD2A Tudor domain (human) inhibition. O75164. hit rate 4.4% among 390,000. AlphaScreen JMJD2A-Tudor / H3K4me3 peptide binding. Potency, µM (doses to about 114 µM), inactives show top-dose activity change, negative = inhibition, most hits filed as inhibitors; note: potency is the fitted concentration of half-maximal effect; % is set by controls: 0 for no effect and ±100 for the full control effect; nearly all actives have a fitted effect of over 50% in size
Target sequence (O75164 whole entry, looked up, the tested form may be a part): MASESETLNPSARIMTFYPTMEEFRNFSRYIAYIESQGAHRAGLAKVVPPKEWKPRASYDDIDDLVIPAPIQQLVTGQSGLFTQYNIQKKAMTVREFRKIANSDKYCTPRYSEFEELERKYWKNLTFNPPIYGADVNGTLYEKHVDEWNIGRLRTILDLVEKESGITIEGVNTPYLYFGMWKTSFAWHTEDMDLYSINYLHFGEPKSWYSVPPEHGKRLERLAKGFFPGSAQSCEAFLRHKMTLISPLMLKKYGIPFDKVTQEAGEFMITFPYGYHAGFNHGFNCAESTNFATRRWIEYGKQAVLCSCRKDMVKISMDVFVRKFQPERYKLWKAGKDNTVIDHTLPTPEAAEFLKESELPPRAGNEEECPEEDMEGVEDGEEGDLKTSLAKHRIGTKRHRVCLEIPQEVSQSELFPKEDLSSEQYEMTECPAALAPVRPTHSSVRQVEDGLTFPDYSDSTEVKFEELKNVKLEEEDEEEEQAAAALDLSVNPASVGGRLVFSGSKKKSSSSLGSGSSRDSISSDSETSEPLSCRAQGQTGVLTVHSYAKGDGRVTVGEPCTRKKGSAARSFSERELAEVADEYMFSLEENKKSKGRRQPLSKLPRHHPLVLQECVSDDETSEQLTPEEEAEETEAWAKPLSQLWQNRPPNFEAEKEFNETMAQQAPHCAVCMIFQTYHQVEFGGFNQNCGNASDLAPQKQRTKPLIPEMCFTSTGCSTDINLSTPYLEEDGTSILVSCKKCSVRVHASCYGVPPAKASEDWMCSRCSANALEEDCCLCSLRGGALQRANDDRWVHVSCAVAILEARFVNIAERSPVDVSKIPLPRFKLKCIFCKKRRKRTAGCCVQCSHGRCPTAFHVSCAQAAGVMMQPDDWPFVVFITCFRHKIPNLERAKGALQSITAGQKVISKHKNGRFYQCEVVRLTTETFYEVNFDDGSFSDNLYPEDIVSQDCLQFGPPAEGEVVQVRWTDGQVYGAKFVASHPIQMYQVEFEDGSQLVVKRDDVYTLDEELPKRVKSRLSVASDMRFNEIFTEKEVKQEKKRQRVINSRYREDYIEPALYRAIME
HP1b binding inh = inhibitors of HP1-beta chromodomain binding to methylated histone tails | P83916 | AlphaScreen HP1-beta / biotin-H3K9me3 peptide binding | Potency, µM (titrated, usually from 114 µM), without a hit: at the top dose activity change, negative = inhibition, actives largely listed as inhibitors | hit rate 0.56% among 390,000 | AID 540317; note: potency is the fitted concentration of half-maximal effect; nearly all actives have a fitted effect of over 70% in size
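Compound inhibition of the preformed complex between 50 nM HP1-beta and 50 nM biotinylated H3K9me3 peptide was read by AlphaScreen. Buffer was PBS pH 7.4 with 0.01% Tween-20. Incubations ran 30 min at room temperature, with 10 ug/mL donor/acceptor beads.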
BAZ2B block = blocks human BAZ2B; hit rate 4.4% among 360,000; Potency, µM (series often up to 114 µM), for inactives: at the highest dose activity change, negative = inhibition, most hits filed as inhibitors; Q9UIF8; AlphaScreen BAZ2B-H3K14Ac peptide displacement; AID 504333; note: potency is the fitted concentration of half-maximal effect; % is set by controls: 0 for no effect and ±100 for the full control effect; nearly all actives have a fitted effect of over 60% in size
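AlphaScreen luminescence quantifies BAZ2B engagement of H3K14Ac peptide; the protein and biotinylated peptide are both at 50 nM final, buffer PBS pH 7.4 with 0.01% Tween-20, all steps at room temperature.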
G9a inh = inhibitors of human histone lysine methyltransferase G9a; Q96KQ7; G9a H3K9 monomethylation, AlphaScreen, 2 h; Potency, µM (series often up to 102 µM), for inactives: top-dose activity, negative = inhibition, usual class: inhibitors; hit rate 8.8% among 350,000; AID 504332; note: potency is the fitted concentration of half-maximal effect; % is set by controls: 0 for no effect and ±100 for the full control effect; nearly all actives have a fitted effect of over 75% in size
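AlphaScreen read-out: biotin-H3K9 peptide (500 nM) methylation by 20 nM enzyme with 20 uM SAM, 2 h at room temperature after 15 min compound preincubation; anti-monomethyl H3K9 antibody plus donor/acceptor beads, 10 min dark.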
PI5P4Ka inh = PI5P4K alpha (human) kinase inhibition | PI5P4Kalpha enzyme, ADP-Glo luminescence, 60 min; stronger effect = lower value | max response, % | hit rate 1.2% among 330,000; active = max response of -50% or lower; inconclusive = between -30% and -50%; inactive = -30% or higher; note: value at the top dose of about 77 µM; % is set by controls: 0 for no effect and ±100 for the full control effect
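qHTS, 1536-well: enzyme/substrate mix, compound by pin tool, 5 microM ATP final; RT 60 min; ADP-Glo reagents 1 (45 min) then 2 (30 min); luminescence.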
Starred values were filed as active, the others as inactive; ? = inconclusive; / = no result given; [ ] = remark or other dose. Unless noted, calls come from the whole dose curve; as a rule, active = well fitted curve in the direction sought with a large enough effect; inconclusive = small, poorly fitted or top-dose-only effect, or another doubt; inactive = no such curve, though single readings can be large; an effect the other way counts as inactive or inconclusive.

SMILES | PLK1 PBD inh | JMJD2A Tudor | HP1b binding inh | BAZ2B block | G9a inh | PI5P4Ka inh
O=c1[nH]c(=S)[nH]c2c1C(c1ccc(F)cc1)OC(CCC(F)(F)F)C2 (centres undefined) | -0.2% | / | / | / | / | -4.3
Cc1ccc2cccnc2c1N | -0.6% | 22.4µM* | -4.2% | ? | -2.8% | 1.5
CCN1CCN(c2ccc(S(=O)(=O)N3CCCCC3)cc2NC(=O)c2cccc(C)c2)CC1 | -3.1% | -33.8% | -8.0% | -33.7% | 50.1µM* | -2.5
O=c1c2ccccc2c(=O)n(-c2ccccc2)n1CCCCBr | -4.7% | 12.8% | 42.6% | / | / | 1.4
O=[N+]([O-])c1ccc(CN2CCN(Cc3c[nH]c4ccccc34)CC2)cc1 | 5.7% | 7.94µM* | ? | 22.4µM* | 8.91µM* | -5.8
Cc1ccc(S(=O)(=O)N2[C@@H](c3cccc(Cl)c3)C(C(=O)O)=CC[C@H]2c2ccc(Cl)cc2)cc1 | 26.7µM* | -23.9% | 26.3% | 8.9% | 10.7%[2.33 µM] | -2.6
CC(C)c1ccccc1NC(=O)C(Cc1c[nH]c2ccccc12)NC(=O)OC(C)(C)C (centres undefined) | / | ? | 25.2% | -24.5% | 12.0%[59 µM] | /
CC[C@@H]1CCCCc2ccccc2[C@H](C(=O)C[C@H](O)CC(C)=O)OC1=O | -7.1% | -14.4% | 34.3% | / | / | 1.0
Cc1nnc(N2CCCC(C(=O)Nc3cccc(C(F)(F)F)c3)C2)c2nn(-c3ccccc3)c(C)c12 (centres undefined) | / | -5.4% | 20.2% | 1.7% | -25.9%[59 µM] | /
COc1ccccc1CN1CCC2(CC1)CCN(C(=O)c1cc(C(F)(F)F)cc(C(F)(F)F)c1)CC2 | / | / | / | / | 3.6%[12.7 µM] | /
COc1cc2c(cc1OC)/C(=C/C(=O)c1ccc(C)cc1)NCC2 | -12.4% | ? | -12.3% | ? | 50.1µM* | 1.4
COc1ccc(CN2CCc3c(c(=O)n4ncc(C(=O)N5CCN(c6ccccc6OC)CC5)c4n3C)C2)cc1 | / | -14.7% | 13.6%[57 µM] | -15.7% | -7.9%[59 µM] | /
CCN(CC)S(=O)(=O)c1ccc(NN=C2CCN(C)CC2)c([N+](=O)[O-])c1 | 0.0% | ? | ? | / | 35.5µM* | -3.0
O=[N+]([O-])c1cc(S(=O)(=O)N2CCCC2)ccc1NN=C1CCCCC1 | -4.6% | -23.6% | 1.8% | -17.6% | 3.6%[59 µM] | 0.7
CCc1cc(C(=O)Nc2ncccc2O)sc1C | 0.1% | -8.6% | 38.4% | 6.8% | 37.1% | 1.2
NC(=O)C1CC2(NC(=O)NC2=O)c2cc(F)ccc2O1 (centres undefined) | / | / | / | / | -1.6%[12.7 µM] | /
CCc1ccc(NC(=O)C(C)OC(=O)c2cc(=O)[nH]c3ccc(S(=O)(=O)Nc4ccc(F)cc4)cc23)cc1 (centres undefined) | 2.7% | -3.4% | 27.4% | 2.4% | 29.7%[12.7 µM] | -4.6
O=C(CCn1c(=O)oc2ccccc21)n1c(=O)oc2ccccc21 | -27.1% | -11.1% | 33.6% | -34.7% | 79.4µM* | -3.0
O=[S+]([O-])(c1ccc2c(c1)OCCO2)N1CCN([S+](=O)([O-])c2c(F)cc(Br)cc2F)CC1 | / | -9.6% | / | / | / | /
CC(C)c1ccc(/C=C2\SC(=S)N(CC(=O)NCCCN3CCOCC3)C2=O)cc1 | -9.0% | ? | ? | 31.6µM* | 79.4µM* | 9.2
CCN1CCOC(=O)C1CC(=O)Nc1ccc(C)c(Cl)c1 (centres undefined) | / | -16.0% | 22.9% | -22.5% | 2µM* | /
Clc1ccccc1-c1nn2c(-c3cc(-c4ccccc4)n[nH]3)nnc2s1 | / | -10.8%[57.1 µM] | 20.5%[57 µM] | / | / | /
O=C(NCCC(=O)N1CCN(c2ccccc2O)CC1)c1ccc(Cl)cc1 | -1.7% | -17.9% | 7.6% | -4.8% | 50.1µM* | -19.4
Fc1ccc(CNc2ccccn2)cc1 | 2.0% | 8.8% | 32.6% | 5.2% | / | -6.7
COC(=O)c1c(NC(=O)/C=C/C(=O)O)sc(C)c1-c1ccc(C(C)C)cc1 | 37.7µM* | -29.1% | 3.6% | ? | ? | -6.8
SMILES | PLK1 PBD inh | JMJD2A Tudor | HP1b binding inh | BAZ2B block | G9a inh | PI5P4Ka inh
O=C(COC(=O)/C=C/c1ccccc1Cl)NCc1ccco1 | -6.5% | -27.8% | 3.8% | 50.1µM* | ? | -13.4
CCCOc1ccc2nc(C)c(CCC)c(SC(=N)N)c2c1 | 0.0% | ? | 28.6% | ? | 39.8µM* | -4.5
COc1ccccc1N1CCN(CC(O)COc2ccc(C)cc2C(C)(C)C)CC1 (centres undefined) | / | ? | ? | 31.6µM* | 14.1µM* | /
CC1=CCC(C(C)(C)O)CC1 (centres undefined) | / | / | / | / | 23.9%[59 µM] | /
O=C1NC[C@@H](CCCCN2C[C@H](Cc3ccc(O)cc3)N(CCC3CCCCC3)C(=O)C2=O)N(Cc2ccccc2)C1=O | -3.4% | / | / | / | / | -11.8
Cc1ccc(N(CC(=O)NC2CCCCC2)C(=O)CNC(=O)c2ccco2)cc1C | 6.2% | 3.1% | 15.0% | 4.3% | 25.7% | 0.6

Assay outcomes (PubChem BioAssay)
